This is a sample that favours compounds with a hit; in the whole collection about 0.34% have one here.
miR-21 act = qHTS Assay for Modulators of miRNAs and/orActivators of miR-21 | HeLa miR-21 FLuc reporter, luciferase, 48 h | Potency, µM (doses to about 38.3 µM), inactives show at the highest dose activity change, positive = activation, usual class: activators | 340,000 tested, under 10 active | AID 2288, 2010;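 further: % of control where 0% means no effect; miR-21 action dims this reporter so a rising signal means less miR-21 action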
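HeLa cells stably expressing CMV-driven firefly luciferase with a downstream miR-21 binding sequence, endogenously expressing miR-21, were treated with titrations (up to about 40uM final) for 48 hours at 37 degree Celsius. Luciferase luminescence was read after lysis.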
Vif-APOBEC3G blk = qHTS for Inhibitors of Vif-A3G Interactions: qHTS; DNA dC->dU-editing enzyme APOBEC-3G (Homo sapiens), Q9HC16; HeLa A3G-eYFP + Vif (tagged APOBEC3G with the HIV-1 protein that degrades it), YFP fluorescence, overnight; Potency, µM (titrated, usually from 46.1 µM), for inactives: top-dose activity, negative = active, usual class: inhibitors; actives 0.076% (n = 410,000); further: potency means the concentration at half of the fitted maximal effect; on the % scale 0 is the no-effect control and ±100 the full control effect; nearly all actives have a fitted effect of over 60% in size
Target sequence (Q9HC16 whole entry, looked up): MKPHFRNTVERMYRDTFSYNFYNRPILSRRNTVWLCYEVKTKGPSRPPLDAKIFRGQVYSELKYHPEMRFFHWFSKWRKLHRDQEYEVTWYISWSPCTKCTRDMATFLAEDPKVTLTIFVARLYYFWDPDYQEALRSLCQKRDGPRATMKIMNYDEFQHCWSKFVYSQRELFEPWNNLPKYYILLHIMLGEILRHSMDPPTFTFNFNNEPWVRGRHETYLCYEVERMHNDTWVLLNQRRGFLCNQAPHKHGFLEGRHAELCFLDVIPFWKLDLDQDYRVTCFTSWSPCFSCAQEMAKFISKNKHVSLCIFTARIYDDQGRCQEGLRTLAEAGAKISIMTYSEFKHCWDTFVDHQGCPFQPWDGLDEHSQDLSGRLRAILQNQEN
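HeLa cells stably expressing Vif and C-terminally eYFP-tagged A3G, seeded overnight at 37 deg C, then exposed to compound by pintool overnight at 37 deg C. Rise in yellow fluorescence (Ex 488/Em 500-530, Acumen) marks blocked Vif-driven A3G degradation.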
Epigenetic derep = Quantitative High-Throughput Screen for Regulators of Epigenetic Control | murine LDR cells, GFP reporter derepression, 30 h | Potency, µM (series often up to 53.9 µM), without a hit: top-dose GFP activation, actives largely listed as activators | actives 0.2% (n = 280,000); further: potency means the concentration at half of the fitted maximal effect; % of control where 0% means no effect; nearly all actives have a fitted effect of over 60% in size
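Derepression of a silenced CMV-GFP reporter in murine LDR cells is scored by enumerating GFP-positive cells with a laser-scanning microplate cytometer after 30 hours of treatment at 37 C.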
Vif-APOBEC3F blk = qHTS for Inhibitors of Vif-A3F Interactions: qHTS; actives 0.2% (n = 390,000); HeLa A3F-eYFP + Vif (tagged APOBEC3F with the HIV-1 protein that degrades it), YFP fluorescence increase; Potency, µM (series often up to 46.1 µM), without a hit: at the highest dose activity, negative = active; further: potency means the concentration at half of the fitted maximal effect; % of control where 0% means no effect; nearly all actives have a fitted effect of over 65% in size
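HeLa cells stably expressing A3F-eYFP plus Vif, plated and incubated overnight at 37 deg C, then exposed to compounds overnight at 37 deg C. Blocked degradation read as raised yellow fluorescence (Ex 488/Em 500-530).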
An asterisk follows results filed as active; ? = inconclusive; nt = not tested or not shown; ! = not confirmed by another sample; [ ] = dose if it differs, or a comment. The call rests on the fitted dose curve; in most records, active means well fitted curve in the direction sought with a large enough effect; inconclusive means small, poorly fitted or top-dose-only effect, or another doubt; inactive means no such curve, though single readings can be large; an effect the other way counts as inactive or inconclusive.

SMILES	miR-21 act	Vif-APOBEC3G blk	Epigenetic derep	Vif-APOBEC3F blk
Cc1cc(NC(=O)N2CC=C(c3c[nH]c4ccccc34)CC2)ccc1Br	5%	?	?	22µM*
O=c1c(Cl)c2oc3ccccc3nc-2c2ccccc12	-10%	?	22µM*	?
O=Cc1s/c(=N\S(=O)(=O)c2ccccc2)n(CCCCl)c1Cl	?	?	?	28µM*
COc1ccc(-c2[nH]n(-c3ccc([N+](=O)[O-])cc3)c(=O)c2C=NCc2ccccc2)cc1	-6%	-10%	13µM*	?
CCC(C)NC(=O)c1ccc2c(c1)N(Cc1ccccc1)C(=O)c1ccccc1S2 (stereo not given)	1%	4%	2%	2%
COc1cc(N2CCCC2)c(OC)cc1/C=C(/C#N)c1ccc(F)cc1	-8%	10µM*	14µM*	10µM*
O=C(c1cc(-c2ccccc2O)on1)N1CCCCC1	-69%	nt	0%	nt
NC(=O)C1CCN(c2nc3ccccc3nc2NS(=O)(=O)c2ccc(Br)cc2)CC1	nt	-1%	nt	25µM*
Cc1ccc2ccc3cc(C(=O)Nc4ccc(C)c(F)c4)nc3c2[nH]1	-4%	13µM*	8%	?
CCCCNC(=O)CSc1nc2ccccc2nc1Cc1ccccc1	-2%	-1%	-1%	0%
Cc1ccc(Nc2c([N+](=O)[O-])ccc3nonc23)c(C)c1	-8%	1%	nt	5%
CCN1C(=S)SC(=O)C1=C1C=C(C)OC(C)=C1	-21%	-1%	1%	0%
CCN(c1ccccc1)S(=O)(=O)c1nnc(NC(=O)C2CCCCC2)s1	-2%	-5%	0%	-4%
CCC(CO)[n+]1c(C)cc(/C=C2\Sc3ccccc3N2Cc2ccccc2)cc1C (stereo not given)	?	13µM*	?	11µM*
COc1cc(Br)c(/C=C(\C#N)c2nc3ccccc3[nH]2)cc1OC	-14%	-23%	6%	25µM*
Nc1nc(NCc2ccccc2Cl)c2[nH]cnc2n1	nt	-9%	nt	nt
NC(=O)C1CCN(C2=C(NS(=O)(=O)c3ccc(Br)cc3)C(=O)c3ccccc3C2=O)CC1	13%	-16%	nt	2%
CCOC(=O)N1CCC(Nc2nc3ccccc3nc2NS(=O)(=O)c2ccc(Cl)cc2)CC1	-42%	-2%	-1%	32µM*
O=C1NC(=Nc2ccccc2Cl)S/C1=C\c1cc([N+](=O)[O-])ccc1O	-5%	13µM*	nt	?
COc1cc(NC(=O)CC2C(=O)OCCN2Cc2ccccc2)cc(OC)c1 (stereo not given)	-2%	-1%	2%	3%
COc1ccc(CNC(=O)CCCN2C(=O)CSc3c2c(C)nn3-c2ccccc2)cc1	-2%	-10%	0%	-6%
Cc1nc2c3cc(F)ccc3n(Cc3ccccc3)c2s1	7%	6.3µM*	0%	-28%
CCN1/C(=C/c2ccc3cc(C)cc(C)c3[n+]2CC)Sc2cc(C)ccc21	?	?	16µM*	5%
Cc1ccc(/C=C/c2ccc(N(C)C)cc2)[n+](C)c1	?	11µM*	nt	?
Cc1ccc(S(=O)c2ccc([N+](=O)[O-])c3nonc23)cc1 (stereo not given)	nt	?	nt	22µM*
SMILES	miR-21 act	Vif-APOBEC3G blk	Epigenetic derep	Vif-APOBEC3F blk
CCOC(=O)c1ccc(N=Nc2c(C)c(C#N)c(O)[nH]c2=O)cc1	-13%	-11%	6%	10µM*
Cc1cc(NS(=O)(=O)c2ccc(NC(=O)COc3c(C)ccc(C)c3C)cc2)nc(C)n1	-3%	-1%	1%	0%
CCOn1c(=O)c(C)[n+]([O-])c2ccccc21	-2%	?	20µM*	?
CC(=O)N1CCc2c(sc(NC(=O)C3CC3)c2-c2nc3ccccc3s2)C1	1%	?	?	?
O=C(Cc1ccc(-c2ccccc2)cc1)NCCS(=O)(=O)N1CCN(c2cccc(Cl)c2)CC1	-3%	-3%	6%	10%
CCOC(=O)c1c(/N=C/N(C)C)sc(/C=N/Nc2ccccc2)c1-c1ccc(Cl)cc1	14%	-20%	11µM*	-4%
CC(=O)N1CCN(/[N+]([O-])=N/Oc2ccc([N+](=O)[O-])cc2[N+](=O)[O-])CC1	nt	-12%	nt	nt
Cc1ccccc1CCNC(=O)c1ccc2c(c1)nc1n2CCC(C)C1 (stereo not given)	-45%	4%	0%	-4%
CC[n+]1ccc(/C=C2\Sc3ccccc3N2CCCS(=O)(=O)[O-])c2ccccc21	-2%	?	2%	3.5µM*
CCOC(=O)c1ccccc1OCc1cc(C2Nc3ccccc3C(=O)N2c2cccc3ccccc23)ccc1OC (stereo not given)	nt	2%	nt	nt
CCCCN1C(=O)/C(=C2/Sc3ccccc3N2C)S/C1=N\c1ncn[nH]1	-10%	-9%	3%	22µM*
CC(C)(C)n1ncc2c(=O)n(Cc3cccc(-c4ccccc4)c3)cnc21	nt	0%	nt	nt
O=C1S/C(=C\c2ccc(N3CCOCC3)o2)C(=O)N1c1ccccc1	-5%	4.5µM*	14µM*	?
CN1/C(=C\C=C2/SC(=S)NC2=O)C(C)(C)c2ccccc21	20%	7.9µM*	?	?
CN(C)C=Nc1c(Br)cc(Br)c2nonc12	-19%	?	?	11µM*
NC(=S)N/N=C/c1ccccc1OC(=O)/C=C/c1ccccc1	7%	0%	nt	11µM*
O=C1c2ccc([N+](=O)[O-])cc2C(=O)N1c1ccc(Cl)cn1	0%	-4%	0%	2%
CCC[N+](C)(C)c1ccc(/C=C/c2ccnc3ccccc23)cc1	nt	9%	nt	nt
CC(NC(=O)c1cc2ccccc2o1)c1ccccc1 (stereo not given)	0%	0%	16µM*!	-5%
CCCN1C(=O)/C(=C\C=C2\N(CC)c3ccccc3C2(C)C)SC1=S	1%	?	-6%	3.5µM*
COc1ccc(-c2cnnc(N/N=C/c3ccc(O)cc3)n2)cc1	-31%	-23%	6%	-5%
Fc1ccc(COc2ccc3ccccc3c2CNc2nn[nH]n2)cc1	5%	13µM*	-1%	-1%
Cc1ccc2nc(/C(C#N)=C/c3ccc(-c4ccccc4C(=O)O)o3)[nH]c2c1	6%	?	nt	11µM*
CCn1c(C)cs/c1=N\S(=O)(=O)c1ccccc1	nt	1%	nt	-5%
N#Cc1cccc(NC(=O)CSc2ccc3c4c(cccc24)C(=O)c2ccccc2-3)c1	-14%	2.8µM*	5µM*	11µM*
Cn1ccnc1Sc1nc2ccccc2nc1NS(=O)(=O)c1ccccc1	-36%	-13%	7%	25µM*
C/C(=N\Nc1ncc(Cl)cc1Cl)c1ccccn1	-21%	2%	0.63µM*	?
